# Reference: the supplement of paper PMC8975748
# Structures can show the parent of a compound that is named as a salt.
# System: Saccharomyces cerevisiae BY4741 SeMeCo community
# Assay: z-score of subpopulation abundance vs DMSO median, subpopulation auxotrophic for LU; higher = larger share of this subpopulation than in DMSO controls
# Conditions: 10 µM; 24 h; SM minimal medium; subpopulation (auxotrophy): LU
# Method: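 Fluorescent four-plasmid SeMeCo (self-establishing metabolically cooperating S. cerevisiae BY4741 community; plasmids pH-mRuby2, pL-mWasabi, pU-eCFP, pM-TagRFP657) was grown 24 h in minimal SM medium with each Selleck FDA-approved drug at 10 µM in 384-well plates. Cells were fixed and imaged by high-content confocal microscopy. For each auxotrophic subpopulation (and the prototroph), a z-score gives the deviation from the DMSO vehicle-control population median.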
row,SMILES,z-score of subpopulation abundance
1,Cc1nc2n(c(=O)c1CCN1CCC(c3noc4cc(F)ccc34)CC1)CCCC2O (stereo not given) [Paliperidone],-0.02
2,CC[C@@H]1/C=C(\C)C[C@H](C)C[C@H](OC)[C@H]2O[C@@](O)(C(=O)C(=O)N3CCCC[C@H]3C(=O)O[C@H](/C(C)=C/[C@@H]3CC[C@H](Cl)[C@H](OC)C3)[C@H](C)[C@@H](O)CC1=O)[C@H](C)C[C@@H]2OC [Pimecrolimus],-0.41
3,Cc1cc(C)nc(NS(=O)(=O)c2ccc(N)cc2)n1 [Sulfamethazine Sodium Salt],-0.11
4,CC[N+](C)(C)c1cccc(O)c1 [Edrophonium chloride],1.17
5,NC[C@H]1O[C@H](O[C@H]2[C@H](O)[C@@H](O[C@H]3O[C@H](CO)[C@@H](O)[C@H](N)[C@H]3O)[C@H](N)C[C@@H]2N)[C@H](O)[C@@H](O)[C@@H]1O [Kanamycin sulfate],-0.08
6,CC(C(=O)O)c1cccc(C(=O)c2ccccc2)c1 (stereo not given) [Ketoprofen],0.57
7,CC(=O)[C@@]1(O)CC[C@H]2[C@@H]3C[C@H](C)C4=CC(=O)CC[C@]4(C)[C@H]3CC[C@@]21C [Medroxyprogesterone],0.44
8,CCCCC(F)(F)[C@@]1(O)CC[C@H]2[C@@H](CC(=O)[C@@H]2CCCCCCC(=O)O)O1 [Lubiprostone],-0.53
9,C[N+]1(C)[C@@H]2C[C@@H](OC(=O)C(O)(c3cccs3)c3cccs3)C[C@H]1[C@@H]1O[C@@H]12 [Tiotropium Bromide hydrate],-0.81
10,CC(=O)OC(C)C[N+](C)(C)C (stereo not given) [Methacholine chloride],1.46
11,Cc1ccc(-c2ncc(Cl)cc2-c2ccc(S(C)(=O)=O)cc2)cn1 [Etoricoxib],-0.52
12,CN[C@H]1CC[C@@H](c2ccc(Cl)c(Cl)c2)c2ccccc21 [Sertraline HCl],-0.7
13,C(=C\c1ccccc1)/CN1CCN(C(c2ccccc2)c2ccccc2)CC1 [Cinnarizine],1.38
14,O=C1[C@@H]2[C@H]3CC[C@H](C3)[C@@H]2C(=O)N1C[C@@H]1CCCC[C@H]1CN1CCN(c2nsc3ccccc23)CC1 [lurasidone],-0.67
15,CCc1cccc2c3c([nH]c12)C(CC)(CC(=O)O)OCC3 (stereo not given) [Etodolac],0.31
16,O=C1c2cccc3c2[C@H](CCC3)CN1[C@@H]1CN2CCC1CC2 [Palonosetron HCl],-0.38
17,Cc1c(Nc2ncccc2C(=O)O)cccc1C(F)(F)F [Flunixin Meglumin],-0.33
18,Cc1c(-c2ccccc2)oc2c(C(=O)OCCN3CCCCC3)cccc2c1=O [Flavoxate HCl],1.88
19,COC(=O)C1=C(C)NC(C)=C(C(=O)OCCN2CCN(C(c3ccccc3)c3ccccc3)CC2)C1c1cccc([N+](=O)[O-])c1 (stereo not given) [Manidipine 2HCl],-0.77
20,Nc1cc(C(Cl)=C(Cl)Cl)c(S(N)(=O)=O)cc1S(N)(=O)=O [Clorsulon],0.95

row,SMILES,z-score of subpopulation abundance
1,Nc1nc(N)nc(-c2cc(Cl)ccc2Cl)n1 [Irsogladine],-1.09
2,CCCCNc1ccc(C(=O)OCCN(C)C)cc1 [Tetracaine HCl],1.2
3,CC1(C)S[C@@H]2[C@H](NC(=O)[C@H](N)c3ccc(O)cc3)C(=O)N2[C@H]1C(=O)O [Amoxicillin],0.41
4,CC(C)COCC(CN(Cc1ccccc1)c1ccccc1)N1CCCC1 (stereo not given) [Bepridil hydrochloride],1.16
5,Fc1ccc([C@@H]2CCNC[C@H]2COc2ccc3c(c2)OCO3)cc1 [Paroxetine HCl],-0.16
6,COc1ccc2cc3[n+](cc2c1OC)CCc1cc2c(cc1-3)OCO2 [Berberine chloride],-0.32
7,Cc1nc2n(c(=O)c1CCN1CCC(c3noc4cc(F)ccc34)CC1)CCCC2 [Risperidone],0.52
8,C[N+](C)(C)CCOC(=O)CCC(=O)OCC[N+](C)(C)C [Succinylcholine Chloride Dihydrate],-1.48
9,COCC1=C(C(=O)OC(C)OC(=O)OC(C)C)N2C(=O)[C@@H](NC(=O)/C(=N\OC)c3csc(N)n3)[C@H]2SC1 (stereo not given in full) [Cefpodoxime proxetil],0.31
10,CCCCCc1ccc(C)cc1O [Amylmetacresol],0.24
11,CC[C@H](C)C(=O)O[C@H]1C[C@@H](C)C=C2C=C[C@H](C)[C@H](CC[C@@H]3C[C@@H](O)CC(=O)O3)[C@H]21 [Lovastatin],0.16
12,CCC1(C)CC(=O)NC1=O (stereo not given) [Ethosuximide],0.79
13,Cc1nnc(SCC2=C(C(=O)O)N3C(=O)[C@@H](NC(=O)Cn4cnnn4)[C@H]3SC2)s1 [Cefazolin Sodium],1.43
14,CS(=O)(=O)c1ccc(C2=C(c3ccccc3)C(=O)OC2)cc1 [Rofecoxib],0.3
15,CN(C)CCn1nnnc1SCC1=C(C(=O)O)N2C(=O)[C@@H](NC(=O)Cc3csc(N)n3)[C@H]2SC1 [Cefotiam hydrochloride],1.53
16,CS(=O)(=O)Nc1ccc([N+](=O)[O-])cc1Oc1ccccc1 [Nimesulide],0.49
17,COc1ccc(C(C)=O)c(O)c1 [Paeonol],0.12
18,Cn1c(=O)c2[nH]cnc2n(C)c1=O [Aminophylline],1.06
19,CC[C@H]1OC(=O)[C@H](C)[C@@H](O[C@H]2C[C@@](C)(OC)[C@@H](O)[C@H](C)O2)[C@H](C)[C@@H](O[C@@H]2O[C@H](C)C[C@H](N(C)C)[C@H]2O)[C@](C)(O)C[C@@H](C)/C(=N\OCOCCOC)[C@H](C)[C@@H](O)[C@]1(C)O [Roxithromycin],-0.28
20,O=C(N[C@H](CO)[C@H](O)c1ccc([N+](=O)[O-])cc1)C(Cl)Cl [Chloramphenicol],-0.22
